SMILES strings stand for the structures. Results with a measured potency or affinity are listed apart.

Experiment [1] has as its system Staphylococcus aureus. The note with it: Concentration 32 ug.mL-1;; ASSAY_TEST Inhibition of Bacterial Growth; detection method Absorption (OD600); MEDIA CAMHB; plate type 384well; NBS; CORNING #3640; time 18 hr.
For experiment [2], the system named is Escherichia coli. The note with it: Concentration 32 ug.mL-1;; ASSAY_TEST Inhibition of Bacterial Growth; detection method Absorption (OD600); MEDIA CAMHB; plate type 384well; NBS; CORNING #3640; time 18 hr.

By Inhibition is commonly meant the change of the read-out against control, counted positive when it falls. Turning to `Cc1cc(C)cc(N(Cc2cccc(F)c2)S(=O)(=O)c2cccn3c(C)nnc23)c1`, the Inhibition in experiment [1] is recorded as 2.22%; in experiment [2], -5.24%.

`CCc1ccccc1Sc1nccn2c(=O)n(CC(=O)Nc3c(C)cccc3C)nc12`: the results for the Inhibition in experiment [1] and in experiment [2] were 13.44% and 0%, respectively.

`Cc1ccc(NC(=O)Cn2nc3ccc(-c4ccc(Cl)cc4)nn3c2=O)cc1`: the values for the Inhibition in experiment [1] and in experiment [2] were 0.77% and -0.85%, respectively.

For `CSc1cccc(NC(=O)Cn2nc3ccc(SC(C)(C)C)nn3c2=O)c1`, the Inhibition is -2.88% in experiment [1] and 1.52% in experiment [2].

As to `CC(C)c1nnc2c(SCC(=O)Nc3ccc(Br)cc3)nc3ccccc3n12`, the Inhibition stood at 1.25% in experiment [1] and 1.75% in experiment [2].

With `COc1cccc(-n2ccn3c(SCC(=O)c4ccc(C)cc4)nnc3c2=O)c1`, the Inhibition in experiment [1] is listed as 8.57%; in experiment [2] it was -9.45%.

As to `O=c1c2nnc(SCc3ccc(F)cc3)n2ccn1-c1ccc(Br)cc1`, the Inhibition in experiment [1] is 3.87%; in experiment [2] it was -5.68%.

As for `O=c1c2sccc2n2c(=O)n(Cc3c(F)cccc3Cl)nc2n1CCc1ccccc1`, the Inhibition in experiment [1] was 3.01%; in experiment [2] it was -6.52%.

`O=c1n(Cc2c(F)cccc2Cl)nc2ccc(-c3ccccc3)nn12`: the Inhibition in experiment [1] amounted to 7.33%; in experiment [2], 0.7%.

Regarding `COc1cccc(-n2ccn3c(SCC(=O)c4c[nH]c5ccc(OC)cc45)nnc3c2=O)c1`, the Inhibition in experiment [1] is given as 11.97%; in experiment [2] it was -2.96%.

For the compound `Cc1ccccc1CSc1nnc2c(=O)n(-c3ccc(Br)cc3)ccn12`, the figures for the Inhibition in experiment [1] and in experiment [2] were 1.11% and -8.83%, respectively.

`CCc1ccc(N(Cc2cc(F)cc(F)c2)S(=O)(=O)c2cccn3c(C)nnc23)cc1`: the Inhibition in experiment [1] is reported as -13.36%; in experiment [2], -0.39%.

`CCCCOc1ccc(-c2cc3c4nnc(SCC(=O)Nc5c(C)cccc5CC)n4ccn3n2)cc1`: the Inhibition is -40.6% in experiment [1] and -38.25% in experiment [2].

On to `CCOC(=O)N1CCN(C(=O)CCc2nnc3c4cc(-c5ccc(F)cc5)nn4ccn23)CC1`, for which the Inhibition in experiment [1] worked out at 10.85%; in experiment [2] it was 2.2%.

As for `COc1ccccc1-n1ccn2c(SCC(=O)Nc3ccc(C)c(F)c3)nnc2c1=O`, the figures for the Inhibition in experiment [1] and in experiment [2] were 12% and -1.35%, respectively.

For `CCc1ccccc1Sc1nccn2c(=O)n(CC(=O)Nc3ccc(OC)c(Cl)c3)nc12`, the Inhibition is recorded as 1.89% in experiment [1] and -5.89% in experiment [2].

Turning to `CC(C)c1nnc2c(=O)n(CC(=O)Nc3ccc(F)cc3F)c3ccccc3n12`, the Inhibition amounted to 12.23% in experiment [1] and 2.42% in experiment [2].

Consider `COc1ccccc1CNC(=O)Cn1nc2c(N3CCC(C)CC3)nccn2c1=O`, for which the Inhibition was 13.11% in experiment [1] and -0.77% in experiment [2].

`CSc1cccc(NC(=O)Cn2nc3c(N4CCCC(C)C4)nccn3c2=O)c1` (stereo not drawn): the Inhibition in experiment [1] is -21.6%; in experiment [2] it was -14.98%.

With `COc1cccc(Oc2nccn3c(=O)n(CC(=O)Nc4ccc(C)cc4Cl)nc23)c1`, the Inhibition in experiment [1] was 10.57%; in experiment [2], -3.8%.

As to `N#CCSc1nnc2c(=O)n(-c3ccccc3)ccn12`, the Inhibition was determined as 13.33% in experiment [1] and 0.91% in experiment [2].

With `COc1cccc(NC(=O)Cn2nc3ccc(-c4ccc(C)c(C)c4)nn3c2=O)c1`, the Inhibition in experiment [1] was -14.65%; in experiment [2], -17.62%.

For `CC(C)Cn1c(=O)c2sccc2n2c(=O)n(CC(=O)NC(C)C)nc12`, the results for the Inhibition in experiment [1] and in experiment [2] were -11.46% and 2.58%, respectively.

As to `CCc1ccc(Cn2c(=O)c3sccc3n3c(=O)n(Cc4c(F)cccc4Cl)nc23)cc1`, the Inhibition in experiment [1] is on record as 3.47%; in experiment [2], -8.75%.

Regarding `CCOc1ccc(-n2ccn3c(SCC(=O)c4cccc(OC)c4)nnc3c2=O)cc1`, the Inhibition in experiment [1] is on record as 10.49%; in experiment [2] it was -5.2%.

On to `CC(C)CCNC(=O)CSc1nnc2c3cc(-c4ccccc4)nn3ccn12`, for which the Inhibition in experiment [1] came out at 4.29%; in experiment [2], 0.66%.

Regarding `Cc1cccc(NC(=O)Cn2nc3ccc(-c4ccc(Cl)cc4)nn3c2=O)c1C`, the Inhibition was 5.25% in experiment [1] and -5.96% in experiment [2].

Consider `Cc1ccc(Cl)cc1NC(=O)CSc1nnc2n(CC3CCCO3)c(=O)c3sccc3n12` (stereo not drawn), for which the Inhibition is on record as 8.22% in experiment [1] and -0.5% in experiment [2].

Take `Cc1ccc(NC(=O)Cn2nc3c4cc(-c5ccc(C)c(C)c5)nn4ccn3c2=O)cc1C`: the Inhibition in experiment [1] is listed as 0.99%; in experiment [2] it was -7.36%.

In the case of `COc1cc(NC(=O)Cn2nc3c4c5c(sc4ncn3c2=O)CCCC5)cc(OC)c1OC`, the values for the Inhibition in experiment [1] and in experiment [2] were 7.91% and -3.63%, respectively.

As for `O=C(Cn1nc2ccc(SC3CCCCC3)nn2c1=O)Nc1ccc(F)c(F)c1`, the Inhibition is listed as -4.22% in experiment [1] and -6.38% in experiment [2].

As for `Cc1ccc(NC(=O)Cn2nc3ccc(SC(C)(C)C)nn3c2=O)c(Cl)c1`, the Inhibition is -0.06% in experiment [1] and -7.75% in experiment [2].

Take `COc1cccc(Sc2nc3ccccc3n3c(=O)n(CC(=O)Nc4ccc(C)cc4)nc23)c1`: the Inhibition in experiment [1] was 4.18%; in experiment [2], -1.95%.

For the compound `O=C(Cn1nc2c3cc(-c4ccc(Cl)cc4)nn3ccn2c1=O)NC1CCCC1`, the figures for the Inhibition in experiment [1] and in experiment [2] were -0.6% and -3.32%, respectively.

With `CCOC(=O)c1ccc(NC(=O)Cn2nc3c4sc(N5CCCC5)nc4ncn3c2=O)cc1`, the Inhibition in experiment [1] is reported as 6.07%; in experiment [2], -11.73%.

For `CCOC(=O)c1ccccc1NC(=O)Cn1nc2c3cc(-c4ccc(Cl)cc4)nn3ccn2c1=O`, the Inhibition stood at 7.33% in experiment [1] and 2.34% in experiment [2].

With `O=C(NCc1ccccc1)c1ccc2nn(CC(=O)N3CCN(c4ccc(F)cc4)CC3)c(=O)n2c1`, the Inhibition in experiment [1] is 4.28%; in experiment [2], -2.47%.

In the case of `COc1ccc(NC(=O)Cn2nc3c4cc(-c5cc(C)ccc5C)nn4ccn3c2=O)c(OC)c1`, the Inhibition in experiment [1] is listed as 3.39%; in experiment [2], 3.2%.

For `COc1ccc(-c2cc3c4nnc(SCC(=O)Nc5ccc(C#N)cc5)n4ccn3n2)cc1`, the Inhibition in experiment [1] is recorded as -3.8%; in experiment [2], -6.47%.

For `Cc1cccc(Oc2nccn3c(=O)n(CC(=O)Nc4cccc(C(F)(F)F)c4)nc23)c1C`, the Inhibition in experiment [1] is reported as 4.71%; in experiment [2], -4.64%.

With `CCc1nnc2c(S(=O)(=O)N(Cc3cc(F)cc(F)c3)c3cccc(F)c3)cccn12`, the Inhibition in experiment [1] is 2.06%; in experiment [2], -5.05%.

For the compound `Cc1cc(C)cc(NC(=O)Cn2nc3c(Sc4cccc(C)c4)nc4ccccc4n3c2=O)c1`, the Inhibition in experiment [1] was determined as 1.17%; in experiment [2], 2.96%.

As for `Cc1cc(Nc2ccc(F)cc2)nc2nn(Cc3cccc(C#N)c3)c(=O)n12`, the figures for the Inhibition in experiment [1] and in experiment [2] were -3.76% and -11.43%, respectively.

On to `Cc1ccc(-c2ccc3nn(CC(=O)Nc4c(C)cccc4C)c(=O)n3n2)cc1C`, for which the values for the Inhibition in experiment [1] and in experiment [2] were -0.95% and -11.36%, respectively.

Consider `COc1ccc(NC(=O)Cn2nc3c4cc(-c5ccc(C)cc5)nn4ccn3c2=O)cc1`, for which the Inhibition is recorded as -5.75% in experiment [1] and -1.43% in experiment [2].

As to `COc1ccc(NC(=O)Cn2nc3c(SC4CCCCC4)nccn3c2=O)cc1`, the Inhibition in experiment [1] is recorded as -2.9%; in experiment [2], -3.75%.

As for `COC(=O)c1cccc(NC(=O)Cn2nc3ccc(-c4ccc(C)c(C)c4)nn3c2=O)c1`, the Inhibition in experiment [1] is 2.69%; in experiment [2] it was -10.93%.

In the case of `COc1ccc(-c2cc3c4nnc(SCC(=O)Nc5ccccc5F)n4ccn3n2)cc1`, the values for the Inhibition in experiment [1] and in experiment [2] were -1.6% and -2.74%, respectively.

On to `COc1ccc(NC(=O)Cn2nc3c4cc(-c5ccc(C)c(C)c5)nn4ccn3c2=O)cc1`, for which the Inhibition in experiment [1] is 11.77%; in experiment [2], -2.93%.

The record behind these values is ChEMBL document CHEMBL4513146, “CO-ADD screening of Karazin Kharkiv National University (Ukraine) compounds”.
